The values below come from the supplement of paper PMC12636033.

± gives the standard deviation of the averaged measurements. The full ranking holds about 33,000 sequences; the median of “E-score (rank enrichment, -0.5 to 0.5)” is about -0.0028, and the highest 2% start at about 0.23. The sample holds the highest values, similar sequences and a random draw of the others, so the mix is not that of the screen.

The test system of this assay is 2Sb-muMax20 (muMax20 with two 1,3-bis(methyl)benzene Cys staples, A13C/A17C and Q88C/A92C, C-terminal Lys). The assay is described as follows: PBM 8-mer E-score (E-score (rank enrichment, -0.5 to 0.5)); higher = stronger preferential binding. As for the experimental part:
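Protein binding microarray (universal PBM chip covering all 10-mers in fixed probe flanks) with chemically synthesized human Max(13-93) bHLH-LZ analogs (not full-length Max) bearing noncanonical residues (hArg, Tha, Aib, Nle at 65) and aromatic Cys staples. Read-out per 8-mer (and its reverse complement): E-score (rank-based enrichment, -0.5 to 0.5) and Z-score of median probe intensity.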
Take ATATTTAA: the “PBM 8-mer E-score” value is 0.256 ± 0.024.
In the case of ACAGGAGC it was -0.00133 ± 0.025; in that of CGCAGTAA, 0.0928 ± 0.087; in that of ACCACGTA, -0.0697 ± 0.045.
In the case of AGCAGCGA it was -0.182 ± 0.0055; in that of ACACATGG, 0.145 ± 0.08; in that of CAATAAAC, 0.0373 ± 0.052.
In the case of CGAACAAA it was 0.261 ± 0.021; in that of CATTGGGG, 0.255 ± 0.038.
For ATTGGGCC, the “PBM 8-mer E-score” value was determined as -0.04 ± 0.093.
With CAAATTCG the figure was 0.000655 ± 0.064; with GACGTGGC, -0.00165 ± 0.017; with ACACACAA, 0.0979 ± 0.013.
Turning to AAAGATAA, the “PBM 8-mer E-score” value was 0.124 ± 0.033.
In the case of AGGTGCGG it was 0.0251 ± 0.022.
With ATATTAGC the figure was 0.125 ± 0.041; with GACTGTCC, -0.111 ± 0.073; with TTCCCCAA, 0.32 ± 0.021.
In the case of GTGAGACA it was 0.0265 ± 0.039; in that of CCCCCGGG, -0.43 ± 0.042; in that of ACATGTGA, 0.308 ± 0.033.
Regarding AGGTAAAC, the “PBM 8-mer E-score” value turned out to be -0.0251 ± 0.11.
With CGTGGGCA the figure was 0.00349 ± 0.003; with CATCTACA, 0.137 ± 0.025.
Turning to ATATTATA, the “PBM 8-mer E-score” value amounted to 0.242 ± 0.052.
Turning to TCCCACCA, the “PBM 8-mer E-score” value is -0.0255 ± 0.1.
Turning to ATATTCCC, the “PBM 8-mer E-score” value was determined as 0.159 ± 0.065.
In the case of TTATTGAA it was 0.3 ± 0.015; in that of AAAACATA, 0.1684 ± 0.0003.
Consider ATGGAAGG, for which the “PBM 8-mer E-score” value is -0.00186 ± 0.021.
With GTGTACAA the figure was 0.216 ± 0.039; with ATGCATTA, 0.311 ± 0.01.
On to CCCCGTAA, for which the “PBM 8-mer E-score” value was found to be 0.276 ± 0.014.
With TCACGAGA the figure was -0.0563 ± 0.015; with ACGGTCAG, -0.313 ± 0.0032; with CATTGGGC, -0.173 ± 0.044.
In the case of ACTTCACA it was 0.0282 ± 0.023; in that of AGTTGGGC, 0.0922 ± 0.0035; in that of AACCCAAT, -0.0928 ± 0.095.
With GTAATTGA the figure was 0.0929 ± 0.019.
For the sequence GTATGAGA, the “PBM 8-mer E-score” value was 0.0453 ± 0.12.
For TAAATATA, the “PBM 8-mer E-score” value turned out to be 0.238 ± 0.0035.
With CCATATCA the figure was 0.076 ± 0.055; with ACATGCAT, 0.363 ± 0.013.
In the case of GAGTTCCA it was -0.117 ± 0.052.
As to GCATGATA, the “PBM 8-mer E-score” value came out at 0.214 ± 0.029.
In the case of AGATCCAG, the “PBM 8-mer E-score” value was -0.0734 ± 0.013.
With ACTGGCAC the figure was -0.112 ± 0.0073.
TGGGATAA: the “PBM 8-mer E-score” value is 0.0797 ± 0.017.
In the case of CCCGCCAC it was 0.239 ± 0.034.
Take ATCGTTGG: the “PBM 8-mer E-score” value was -0.105 ± 0.092.
Consider GTGGAGCA, for which the “PBM 8-mer E-score” value is -0.0959 ± 0.032.
In the case of CATTCGAG it was 0.0428 ± 0.017.
Turning to CGATAACG, the “PBM 8-mer E-score” value is -0.0616 ± 0.034.
Take AACAAATA: the “PBM 8-mer E-score” value came out at 0.269 ± 0.024.
As for ATATTCAA, the “PBM 8-mer E-score” value was 0.171 ± 0.023.
In the case of AAAGCGGA it was 0.0459 ± 0.0043; in that of ATGGCGCA, 0.239 ± 0.057; in that of GTCATTAA, 0.269 ± 0.035.
With ACAATACA the figure was 0.0315 ± 0.045; with TAAGGCTA, 0.0712 ± 0.066; with ATTGAAGG, 6e-05 ± 0.019.
For the sequence CTATTCAC, the “PBM 8-mer E-score” value is -0.0182 ± 0.015.
In the case of CCGTGGAG it was -0.106 ± 0.074; in that of CCGAGCCA, -0.115 ± 0.0049; in that of CAAGGGAA, -0.0769 ± 0.018.
AATCATGA: the “PBM 8-mer E-score” value is 0.136 ± 0.035.
With AGTTTATA the figure was 0.235 ± 0.044.
In the case of GGATCTAC it was -0.141 ± 0.02; in that of CCTATAGG, 0.0292 ± 0.035; in that of CAACCTGA, -0.0727 ± 0.068.
For the sequence CCGTGCAC, the “PBM 8-mer E-score” value was 0.126 ± 0.009.
Turning to ATAACTAA, the “PBM 8-mer E-score” value was found to be 0.112 ± 0.031.
As to TCTAGTCA, the “PBM 8-mer E-score” value is 0.105 ± 0.035.
As to CGGGGTAG, the “PBM 8-mer E-score” value came out at 0.147 ± 0.071.
Consider ATTAATAG, for which the “PBM 8-mer E-score” value was 0.186 ± 0.045.
For the sequence CAAAGGAA, the “PBM 8-mer E-score” value came out at 0.047 ± 0.054.
For GAATTATA, the “PBM 8-mer E-score” value came out at 0.141 ± 0.061.
With GAGGATGA the figure was 0.0986 ± 0.081; with AATAGTTC, 0.0849 ± 0.052.
In the case of ATATTAGG it was 0.287 ± 0.008; in that of ACCTAGGA, 0.0803 ± 0.054; in that of CTTGGGCA, 0.0256 ± 0.03.
For GTCCCCTA, the “PBM 8-mer E-score” value amounted to 0.093 ± 0.011.
With ATAAGGAT the figure was 0.277 ± 0.0071; with CAACACAA, 0.0293 ± 0.052.
With GCATGTAC the figure was 0.172 ± 0.024; with CTAATCAA, 0.277 ± 0.014; with CCGTTTAA, -0.0517 ± 0.035.
In the case of GGATGGCA it was 0.267 ± 0.059; in that of ATGCGTAG, 0.151 ± 0.017.
Regarding AGAAACAA, the “PBM 8-mer E-score” value stood at 0.252 ± 0.0078.
With GAATACAA the figure was 0.164 ± 0.0018.
For AATGCATA, the “PBM 8-mer E-score” value turned out to be 0.155 ± 0.01.
Take ATACAGTA: the “PBM 8-mer E-score” value is 0.223 ± 0.018.
In the case of CCGAGAGC it was -0.304 ± 0.02; in that of GACAACAC, -0.0706 ± 0.0054.
In the case of ACGACTAC it was -0.086 ± 0.0098; in that of ACCTTGCA, 0.0732 ± 0.0055; in that of CCTGTTAA, 0.0396 ± 0.043.
On to ACGGCCAA, for which the “PBM 8-mer E-score” value is -0.0314 ± 0.0051.
With AGACAATG, the “PBM 8-mer E-score” value was -0.0359 ± 0.045.
Take CAGGTAGG: the “PBM 8-mer E-score” value came out at 0.0772 ± 0.037.
In the case of CCTACCCG, the “PBM 8-mer E-score” value was -0.0857 ± 0.0032.
In the case of GATCAACA it was -0.139 ± 0.023; in that of AGACAATC, 0.113 ± 0.029.
In the case of AAAACAGC it was 0.13 ± 0.037; in that of ACCGGGAT, -0.253 ± 0.025.
In the case of ATACACAC, the “PBM 8-mer E-score” value came to 0.0901 ± 0.038.
Turning to ACATCATA, the “PBM 8-mer E-score” value is 0.243 ± 0.0089.
With CATAATTA the figure was 0.203 ± 0.039; with ACGCAACC, -0.0577 ± 0.0052.
GGATGGCC: the “PBM 8-mer E-score” value is -0.241 ± 0.023.
